# FLuc inh: Photinus pyralis luciferase inhibition; P08659; purified P. pyralis luciferase, luminescence, biochemical; Potency, µM (top dose mostly 115 µM), usual class: inhibitors; 76,000 tested, 2.5% active; also: nearly all actives have a fitted effect of over 65% in size
# Target sequence (P08659 whole entry, looked up): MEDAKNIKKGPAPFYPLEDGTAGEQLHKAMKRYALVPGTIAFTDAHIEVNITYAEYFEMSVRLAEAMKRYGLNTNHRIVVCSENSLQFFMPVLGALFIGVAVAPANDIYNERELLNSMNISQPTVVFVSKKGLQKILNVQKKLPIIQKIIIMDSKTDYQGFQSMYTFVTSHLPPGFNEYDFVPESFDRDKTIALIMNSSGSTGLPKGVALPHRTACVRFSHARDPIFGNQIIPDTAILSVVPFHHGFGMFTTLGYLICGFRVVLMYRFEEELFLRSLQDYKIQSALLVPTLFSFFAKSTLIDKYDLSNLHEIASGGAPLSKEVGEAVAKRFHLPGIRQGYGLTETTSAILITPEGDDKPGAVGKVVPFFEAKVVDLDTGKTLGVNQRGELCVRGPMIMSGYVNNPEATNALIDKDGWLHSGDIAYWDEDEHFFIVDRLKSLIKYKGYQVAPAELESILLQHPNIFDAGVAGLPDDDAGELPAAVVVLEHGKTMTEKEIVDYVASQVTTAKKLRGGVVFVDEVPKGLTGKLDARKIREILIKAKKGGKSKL
#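 Cell-free enzyme assay, 10nM P. pyralis luciferase, luciferin and ATP each at 10uM. Inhibition profiled over a 6-point titration, read as luminescence.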
# NIH3T3 tox: kills NIH 3T3 cells; NIH 3T3 viability, CellTiter-Glo ATP luminescence, 48-72 h; Potency, µM (highest dose often 96.7 µM), inactives show at the highest dose activity change, negative = cytotoxicity, most hits filed as inhibitors; 94,000 tested, 4.3% active; also: nearly all actives have a fitted effect of over 55% in size
#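 Cells were seeded at 400 per well, treated with pin-transferred compound, and kept 48 or 72 hr at 37 °C before CellTiter-Glo addition and luminescence imaging of cellular ATP.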
# HEK293 tox: cytotoxic compounds in HEK 293 cells; HEK 293 viability, ATP luminescence (CellTiter-Glo), 48-72 h; Potency, µM (titrated, usually from 115 µM), inactives show at the top dose activity change, negative = cytotoxicity, hits mostly inhibitors; 94,000 tested, 6.6% active; also: nearly all actives have a fitted effect of over 60% in size
#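 Luminescence from cellular ATP, measured with CellTiter-Glo, indicates HEK 293 viability. Cells plated at 250 cells/well are treated with compound for 48 or 72 hr at 37 degree Celsius before reagent addition.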
# hNpr1 antagonist: human Npr1 receptor antagonism | AID 1347048 | Potency, µM (doses to about 46.3 µM), inactives show at the highest dose activity change, negative = inhibition, most hits filed as inhibitors | HEK293 hNpr1 GloSensor cGMP, ANP-stimulated luminescence | 76,000 tested, 1.6% active | P16066; calls by dose curve; also: nearly all actives have a fitted effect of over 60% in size
#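 HEK293 cells stably expressing human Npr1 and cGMP GloSensor pGS-40F, loaded 2 h with 2% GloSensor reagent, given compound 30 min at room temperature. Luminescence read before and 20 min after 0.1 nM hNppA.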
# Active calls of the source: *; i = inactive; u = inconclusive; x = no result given; ! = not active in a repeat; [ ] = another dose, or the depositor's remark. Compounds with a hit are over-represented: about 11% of the library has one in this group of screens. Unless noted, calls follow the shape of the dose curve; as a rule, active = well fitted curve in the direction sought with a large enough effect; inconclusive = small, poorly fitted or top-dose-only effect, or another doubt; inactive = no such curve, though single readings can be large; an effect the other way counts as inactive or inconclusive. % is scaled to controls: 0 for no effect and ±100 for the full control effect; potency is read from the fitted curve at half-maximal effect.
SMILES,FLuc inh,NIH3T3 tox,HEK293 tox,hNpr1 antagonist
Cc1ccccc1C(=O)NCCNC(=O)c1ccc(-c2cncnc2)cc1,x,-7.8%,-1.2%,x
CC(C)c1ccc(S(=O)(=O)N2CCCC2Cc2noc(Cc3ccccc3)n2)cc1 (stereo not drawn),x,u,25.1µM*,x
c1cc(-c2ccco2)cc(-c2nc(C3CCOC3)no2)c1 (stereo not drawn),44.7µM*,u,-9.4%,-0.9%
CC(C)CC(=O)N1CCC(Oc2nccnc2N(C)C)C1 (stereo not drawn),31.6µM*,3.0%,-5.0%,3.1%
CC1=C[C@@H](CN(C)C)[C@H](C(C)C)C[C@H]1Cc1nc2ncc(Cl)cc2[nH]1,i,70.8µM*,79.4µM*,1.0%[70.6 µM]
CCOc1ccc(NC(=O)Cn2ccn3nc4c(c3c2=O)CC(C)CC4)cc1 (stereo not drawn),i,31.6µM*,39.8µM*,1.8%
O=C(NCc1ccc2c(c1)OCO2)c1cnc2c(c1)N(Cc1ccccc1)CCC2,i,50.1µM*,u,4.4%[70.6 µM]
COc1ccccc1C1NC(=O)N(CCC(C)C)C2=C1C(=O)OC2 (stereo not drawn),i,-3.3%,-7.4%,-10.7%
Cc1ccc(CNC[C@H]2Cn3cc(-c4ccccc4)nc3CO2)cc1,i,u,u,0.3%[70.6 µM]
CC(C)Cc1cnc(-c2ccccc2)[nH]1,x,u,100µM*,x
O=C(NCc1cccc(Cl)c1)c1ccc2nnc(Cc3ccco3)n2c1,x,u,-12.6%,x
COc1cccc(C(=O)NC2CCN(c3cc(C(F)(F)F)nc(C)n3)CC2)c1OC,i,u,u,u
CC(C)c1noc(CC2CCN(C(=O)c3ccccc3Cl)CC2)n1,i,u,u,-27.9%
O=C(Nc1cccc(-c2nnc3n2CCCC3)c1)c1cc(C2CC2)[nH]n1,20µM*,-23.6%,-7.2%,u
CC(C)Oc1ccc(CNC(=O)CCC2CCN(S(=O)(=O)c3ccccc3)CC2)cc1,i,u,u,u
COc1cccc(CN2CCC3(COc4ccccc4C(=O)N3)C2)c1 (stereo not drawn),i,39.8µM*,89.1µM*,-20.5%[70.6 µM]
COC(=O)C1=C(C)N=C2SC=C(CC(=O)N(C)Cc3ccco3)N2C1c1cccc(Cl)c1 (stereo not drawn),i,u,25.1µM*,u
COc1ccc(-c2cc(C[C@@H]3CC[C@H](O)[C@@H](CN(Cc4cccc(OC)c4)Cc4cccc(OC)c4)O3)no2)cc1,u,u,u,11.2µM*
COc1cccc(-c2ccc(CN3C4CCC3CN(C(=O)Nc3ccccc3F)C4)cc2)c1,u,35.5µM*!,39.8µM*!,-21.9%
COc1ccccc1-c1cccc(C(=O)N2CCC[C@H]2C(=O)NCC(F)(F)F)c1,x,-16.0%,-9.6%,x
CC1=C[C@@H](CN2CCN(c3ncccn3)CC2)[C@H](C(C)C)C[C@H]1Cc1nnc(-c2ccc(N(C)C)cc2)o1,i,u,28.2µM*,-20.5%
CCOc1cccc(CNC(=O)CCC2CCCN(S(=O)(=O)c3ccc(C)cc3)C2)c1 (stereo not drawn),i,u,u,-0.3%
CS(=O)(=O)N1CCCC(OCc2noc(-c3cccnc3)n2)C1 (stereo not drawn),x,-8.1%,i,x
Cn1nccc1CN1CCC2(COc3ccccc3C(=O)N2)C1 (stereo not drawn),i,u,89.1µM*,6.8%[70.6 µM]
CN1CCCN(S(=O)(=O)c2cccc(Br)c2)c2ccccc21,i,u,39.8µM*,-22.6%
SMILES,FLuc inh,NIH3T3 tox,HEK293 tox,hNpr1 antagonist
O[C@@H]1CC(CNCc2ccc(Cl)cc2)(COc2cccnc2)C[C@@H]1O (stereo partly drawn),i,-0.6%,3.0%,2.0%
C[S+](=O)([O-])N1CCC(Cn2ccc3c(N4CCOCC4)nc(-c4ccncc4)cc32)CC1,i,28.2µM*,u,3.0%
CCN1CCN(C2(C(=O)N3CCC(COC)C3)Cc3ccccc3C2)CC1 (stereo not drawn),i,2.2%,-0.7%,6.7%
CCOC(=O)C1(Cc2ccccc2C(F)(F)F)CCN(C(C)Cc2cccc(C)n2)CC1 (stereo not drawn),i,28.2µM*,12.6µM*,u
Cc1ccc(-n2c(C3CCN(C(=O)c4c(F)cccc4Cl)CC3)n[nH]c2=O)cc1,i,-10.0%,-1.2%,0.0%
Cc1ccc(CN2C(=O)COC[C@H]2C(=O)Nc2ccc(F)c(F)c2)cc1,x,-36.1%,-22.0%,x
CN1C[C@@H](NC(=O)c2ccc(C(C)(C)C)cc2)C[C@H]1c1nc(-c2ccc3c(c2)OCO3)no1,i,u,u,u
O=C(NCCCc1ccccc1F)[C@H]1CCC[C@@H](O)C1,i,-7.0%,-19.0%,0.5%
O=C(Nc1ccc2ncnc(N3CCCC3)c2c1)c1ccc(F)c(F)c1,i,35.5µM*,u,-21.2%
CC(C)N(Cc1cccc(N2CCN(C(=O)c3c(Cl)cccc3Cl)CC2)c1F)[S+](C)(=O)[O-],x,u,79.4µM*,x
CCc1cccc2c(C(CC(=O)NCCc3ccc(OC)c(OC)c3)c3ccccc3OC)c[nH]c12 (stereo not drawn),i,u,35.5µM*,-13.9%
N#Cc1cccc(NC(=O)Cn2ccn3nc4c(c3c2=O)CCCC4)c1,i,i,8.6%,0.8%
Cc1nonc1CN1CCN(c2cc(C3CC(N)C3)nc(N)n2)CC1 (stereo not drawn),i,-15.0%,-17.8%,1.9%
COc1ccc(Cn2c(=O)c(C(=O)N3CCN([S+](=O)([O-])c4ccc(C)cc4)CC3)nc3cccnc32)cc1,x,-21.9%,-3.3%,x
Cc1ccsc1-c1[nH]nc2ncc(-c3cccc(CO)c3)nc12,u,u,79.4µM*,-5.8%[70.6 µM]
C#CCNC(=O)c1nc2cccnc2n(CCCOC)c1=O,x,2.8%[138 µM],i,x
Cc1nc(N2CCC(C(=O)NCc3ccc4c(c3)OCO4)CC2)cc(C(F)(F)F)n1,89.1µM*,u,u,u
CN(C)C[C@@H]1CN(S(C)(=O)=O)C[C@H]1NC(=O)c1cscn1,i,-5.9%,-0.4%,3.5%
O=C(NCCc1ccc(Cl)cc1)c1nc2sccn2c1Br,17.8µM*,-14.6%,-20.8%,16.0%
CN(C)c1ccc(CN2CC(N3CCc4ccccc43)C2)cc1,i,89.1µM*,89.1µM*,-6.4%[70.6 µM]
O=C(Nc1cccc(-c2nnc3n2CCCC3)c1)c1ccc(F)cc1,i,u,-21.4%,4.1%

# Bioassay records (PubChem)
